The campaign covered roughly 71,000 compounds. About 1,400 (2%) were called active. Not shown: some 3% with an inconclusive outcome. The call rests on the fitted dose curve; in most records, active means well fitted curve in the direction sought with a large enough effect; inconclusive means small, poorly fitted or top-dose-only effect; inactive means no such curve, though single readings can be large or run the other way. The sample as a whole holds a higher share of actives than the screen did.
These molecules were tested against Microtubule-associated protein tau (Homo sapiens) (UniProt P10636) (assay: qHTS Assay for Tau Filament Binding). Conditions: recombinant tau filaments, thioflavin S fluorescence, 15 h, filaments grown with octadecylsulfate alongside compound; series mostly up to 57.1 µM.
Description: NIH Molecular Libraries Screening Centers Network [MLSCN]
NIH Chemical Genomics Center [NCGC]
Assay Provider: Jeffrey A. Kuret, Ohio State University
Tau monomers form filaments in vitro in the presence of anionic detergents or fatty acids. The dye Thioflavine S (ThS) binds to tau filaments and upon binding, increases in fluorescence several fold. Small molecules that displace ThS binding or prevent filament binding are identified by a reduction in ThS fluorescence. This assay used histidine-tagged, recombinant human tau protein containing the products of exons 2, 3, and 10 that was provided by Jeff Kuret, Ohio State University. To form filaments, 1 uM tau was incubated with 30 uM sodium octadecylsulfate (ODS) in reagent buffer (10 uM thioflavine S, 5 mM 1,4-dithioerythreitol (DTT), 100 mM sodium chloride, 10 mM HEPES pH 7.4) for 15 hrs at 37 C.
NCGC Assay Protocol Summary:
Assay Steps. Two uL/well of 2 uM tau in reagent buffer (10 uM thioflavine S, 5 mM DTT, 100 mM sodium chloride, 10 mM HEPES pH 7.4) was dispensed into solid black 1536-well plates. Twenty-three nL compound was transferred to the assay plate after which 2 uL/well of 60 uM ODS in reagent buffer was dispensed for a final assay volume of 4 uL /well. Following 15 hours of incubation at 37 C, fluorescence was detected by an Envision (Perkin Elmer) using 450/8 nm excitation and 510/23 nm emission.
Keywords: NIH Roadmap, MLSCN, MLI, MLSMR, qHTS, NCGC, Alzheimer's disease, Neurofibrillary lesions, tau, tubulin assembly, microtubule stability, cytoskeletal integrity, fibrillization, thioflavin dyes, Amyloidgenic
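Further: actives lower thioflavin S fluorescence by blocking filaments or displacing dye.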
On the % scale 0 is the no-effect control and ±100 the full control effect; potency means the concentration at half of the fitted maximal effect.

Chain of Microtubule-associated protein tau (Homo sapiens) (P10636 whole entry, looked up): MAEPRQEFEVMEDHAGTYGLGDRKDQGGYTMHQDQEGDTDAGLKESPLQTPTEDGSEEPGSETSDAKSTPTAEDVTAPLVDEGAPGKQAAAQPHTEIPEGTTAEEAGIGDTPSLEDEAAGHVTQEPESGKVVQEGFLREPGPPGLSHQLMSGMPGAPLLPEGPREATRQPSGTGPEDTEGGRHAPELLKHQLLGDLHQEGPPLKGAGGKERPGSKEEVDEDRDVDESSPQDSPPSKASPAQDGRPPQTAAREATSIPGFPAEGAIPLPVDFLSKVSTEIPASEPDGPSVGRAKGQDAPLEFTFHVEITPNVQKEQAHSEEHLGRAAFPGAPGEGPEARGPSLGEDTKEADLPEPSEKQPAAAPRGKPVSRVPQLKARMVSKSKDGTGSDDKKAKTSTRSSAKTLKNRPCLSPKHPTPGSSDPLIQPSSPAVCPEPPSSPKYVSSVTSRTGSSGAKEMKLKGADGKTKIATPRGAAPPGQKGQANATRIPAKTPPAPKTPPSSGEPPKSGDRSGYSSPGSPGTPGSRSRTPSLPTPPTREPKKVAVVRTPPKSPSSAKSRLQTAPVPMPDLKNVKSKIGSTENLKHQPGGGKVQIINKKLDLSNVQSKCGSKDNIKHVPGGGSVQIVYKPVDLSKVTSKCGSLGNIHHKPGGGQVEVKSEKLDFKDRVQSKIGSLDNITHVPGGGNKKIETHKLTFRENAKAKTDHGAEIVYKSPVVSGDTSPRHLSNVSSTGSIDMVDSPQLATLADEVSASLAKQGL

Potency, active:
Cc1nc(C)c(C(=O)Nc2cccc(C)c2C)o1 15.8 µM
c1ccc2c(Nc3ccncc3)nc(-c3ccoc3)nc2c1 7.94 µM
Cc1ccc(NC(=O)c2cc(-c3ccc(C)o3)nc3ccccc23)nc1 10 µM
COc1ccc(CCn2c(=N)c(C(=O)NCc3ccco3)cc3c(=O)n4cccc(C)c4nc32)cc1 2 µM
COc1ccc(Cc2nnc(NC(=O)Cc3cccs3)s2)cc1 25.1 µM
CN(C(=O)COc1nnc(-c2cccs2)c(-c2cccs2)n1)c1ccccc1 25.1 µM
Cc1nn2c(c1-c1ccccc1)N=C(c1ccco1)CC2c1ccccc1 (stereo not given) 10 µM
C#CCCCCCCCCCCCCCCCC(=O)O 31.6 µM
CCSC1=C(C#N)C(=O)n2c1cc1c2CCCC1 25.1 µM
CCOc1cc(N2CCOCC2)c(OCC)cc1NC(=O)COc1cccc2cccnc12 25.1 µM
Cc1nc2c(c(=O)n1Cc1ccco1)c1nc3ccccc3nc1n2Cc1ccccc1 15.8 µM
CCOc1ccc(-c2cn(S(=O)(=O)c3cccc4nsnc34)nc2N)cc1 25.1 µM
Oc1ccc(O)c2c(O)cccc12 5.01 µM
CN(C)CCSc1nc(N)c2c3c(sc2n1)COC(C)(C)C3 12.6 µM
COc1ccc(S(=O)(=O)Nc2ccc3c(c2)OCO3)cc1Cl 20 µM
COc1ccc(CNC(=O)c2cc3c(=O)n4ccccc4nc3n(CC3CCCO3)c2=N)cc1 (stereo not given) 2.51 µM
c1ccc(CSc2nnc(-c3ccco3)c(-c3ccco3)n2)cc1 7.94 µM

Potency, inactive:
CCc1ccc(CCC(=O)Nc2ccc(S(N)(=O)=O)cc2)o1
O=C(Nc1ccccc1)Nc1ccccc1C(=O)NCc1ccco1
CNC(=O)C1(C)C=CC2(CCCCC2)N1C(C)=O (stereo not given)
C[C@@H]1O[C@@H](O[C@@H]2[C@@H](O)[C@H](OCCc3ccc(O)c(O)c3)O[C@H](CO[C@@H]3O[C@H](CO)[C@@H](O)[C@H](O)[C@H]3O)[C@H]2OC(=O)/C=C/c2ccc(O)c(O)c2)[C@H](O)[C@H](O)[C@H]1O
COC(=O)C1(C)C=CC2(CCCCC2)N1C(C)=O (stereo not given)
NC[C@@H]1O[C@H](O[C@@H]2[C@H](O[C@@H]3O[C@H](CO)[C@@H](COC[C@H]4O[C@@H](CN)[C@@H](O)[C@@H](O)[C@@H]4N)[C@@H]3O)[C@@H](O)[C@@H](N)C[C@H]2N)[C@@H](N)[C@H](O)[C@@H]1O
Cc1cccc(NC(=O)C2CCN(S(=O)(=O)c3cccc4cccnc34)CC2)c1
COC(=O)c1ccc2c(=O)n(CC3CCCO3)c(=S)[nH]c2c1 (stereo not given)
Cc1nn(C(=O)c2ccoc2C)c(N)c1-c1ccccc1
CCCCCCCCCCCC(=O)O
CCCCC(CC)CN (stereo not given)
Cc1cccc(C(=O)O)c1
O=C(CSc1nnc(-c2cccnc2)n1Cc1ccco1)c1ccc(Cl)cc1
C=C(C)C1CC=C(C)C(O)C1 (stereo not given)
O=C(CSc1nnc(-c2ccco2)o1)NCC(=O)c1ccccc1
c1ccc(CSc2nnc(-c3ccco3)n2Cc2ccccc2)cc1
O=C(CN1CCN(c2ccc(F)cc2)CC1)Nc1cccc(C(F)(F)F)c1
Nc1cc(=O)nc(SCc2ccccc2)n1Cc1ccco1
COc1ccccc1NC(=O)C1=C(C)NC2=C(C(=O)CCC2)C1c1ccc(C)o1 (stereo not given)
CCCC[C@H]1C(=O)N(c2ccccc2)N(c2ccc(O)cc2)C1=O
COc1cccc(Cn2c(=O)c(C)nc3cnc(Oc4ccccc4)nc32)c1
C=CC(=O)OCCOCCOCCOCCOC(=O)C=C
Cc1cccn2c(=O)c3cc(C(=O)NCc4ccccn4)n(C)c3nc12
CCOc1ccccc1N=C1NC(=O)CS1
CC(Sc1nc2ccccc2c(=O)n1Cc1ccco1)C(=O)c1ccccc1 (stereo not given)
Cc1ccc(/C(=C/CN2CCCC2)c2ccccn2)cc1
COc1cc(-c2nn3c(-c4cccc(C)c4)nnc3s2)cc(OC)c1OC
O=Cc1c(Cl)cccc1Cl
O=c1c(CCc2ccccc2)nc2cncnc2n1C1CC1
COC(=O)Nc1ncc(CN2C(=O)c3ccccc3C2=O)s1
CCCC1CC(C)(C(=O)Cn2[nH]c(=O)ccc2=O)OC1=O (stereo not given)
CCCC(C(=O)NCc1ccco1)N(C(=O)CNS(=O)(=O)c1ccccc1)C1CCCC1 (stereo not given)
O=c1c(CCc2ccccc2)nc2cnc(N3CCNCC3)nc2n1Cc1cccs1
O=NO
CC(=O)N1CCC2(CC1)CCN(c1ccncc1)CC2
COc1ccc(NC(=O)c2ccc(OC)cc2)cc1
COC(=O)C1=C(C)NC(=O)NC1/C=C/c1ccccc1 (stereo not given)
CC(=O)OCC(COC(C)=O)OC(C)=O
C=CCOC(=O)COCCC(C)C
CCC1(C)Cc2c(sc3nc4n(c(=O)c23)CCCS4)CO1 (stereo not given)
Cn1c(=O)c(CCc2ccccc2)nc2cnc(Nc3ccccc3)nc21
CC(c1ccccc1)n1c(NCCCn2ccnc2)nc2c1c(=O)[nH]c(=O)n2C (stereo not given)
CN1CCN(c2ccc(NC(=O)COc3ccc(Cl)cc3Cl)cc2)CC1
N#Cc1ccc(COC(=O)Cn2nnc(-c3ccccc3)n2)cc1
COC(=O)CCCCCN1C(=O)NC(c2ccc(-c3ccccc3)cc2)C(C(=O)OCc2ccccc2)=C1C (stereo not given)
COCCNc1ncnc2ccc(-c3ccccc3CN(C)C)cc12
COC(=O)[C@@]1(Cc2ccc(F)cc2)[C@@H]2[C@@H](CC(=O)[C@H]2CC(=O)C(=O)N2CCCC2)CN1C(=O)c1ccccc1
O=C(O)c1nccnc1C(=O)Nc1ccc(Br)cn1
CCCCN(C)C(=O)c1ccc2c(c1)N(CC)C(=O)c1ccccc1S2(=O)=O
Cc1cc(C)cc(N)c1

Activity change, negative = inhibition, inactive:
c1ccc2sc(SCCSc3nc4ccccc4s3)nc2c1 -3.1% [at 11.4 µM]
NC1(C(=O)OCc2ccccc2)CCCC1 6.1% [at 11.4 µM]
CC(C)CSC[C@@H]1O[C@H](n2cnc3c(N)nccc32)[C@H](O)[C@@H]1O -0.6% [at 11.4 µM]

Reference: PubChem BioAssay AID596 (National Center for Advancing Translational Sciences (NCATS), 2007)
